This note sets out measurements from article PMC7862700, “An all-to-all approach to the identification of sequence-specific readers for epigenetic DNA modifications on cytosine”.

Common to all, as to assay: DAPPL (digital affinity profiling via proximity ligation, sequencing); 10 mM Tris-HCl pH 7.5, 50 mM NaCl, 1 mM DTT, 4% glycerol, room temperature, 30 min; GST-TFs on glutathione beads, 16-mer random dsDNA library, 0.1% formaldehyde crosslink after washing; high values mean tight binding
Common to all, as to details: protein: recombinant; tags: N-terminal GST; dsDNA, one strand shown

One assay has as its target T1, FLI1 (Homo sapiens, UniProt Q01543 1-452).
T1 sequence: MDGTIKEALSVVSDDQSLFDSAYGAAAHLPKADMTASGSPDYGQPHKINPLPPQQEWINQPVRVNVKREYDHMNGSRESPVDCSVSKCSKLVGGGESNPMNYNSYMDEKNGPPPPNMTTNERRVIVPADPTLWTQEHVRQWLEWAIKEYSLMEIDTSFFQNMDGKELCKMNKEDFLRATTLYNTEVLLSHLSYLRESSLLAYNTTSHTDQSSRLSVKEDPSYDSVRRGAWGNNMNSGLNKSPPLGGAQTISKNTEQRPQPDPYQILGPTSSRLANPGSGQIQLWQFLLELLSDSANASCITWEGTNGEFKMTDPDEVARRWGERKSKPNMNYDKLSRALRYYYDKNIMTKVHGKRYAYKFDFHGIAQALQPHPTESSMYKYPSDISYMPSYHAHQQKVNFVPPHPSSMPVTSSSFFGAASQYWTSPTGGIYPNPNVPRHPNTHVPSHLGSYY
The method in brief: (§1)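 Binding signal is given per hexamer as its read frequency for a factor divided by its frequency in the tag-only sample. GST-fused human transcription factors were expressed in yeast, captured on glutathione beads, barcoded with DNA and pooled with that sample, then incubated with 200 nmole of a 16-mer random double-stranded DNA library in Tris/NaCl/DTT/glycerol buffer for 30 min at room temperature. The pools were then washed, crosslinked, proximity-ligated, amplified by PCR and sequenced on an Illumina NextSeq500.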

The target of the next assay is T2, ELK1 (Homo sapiens, UniProt P19419 1-428).
T2 sequence: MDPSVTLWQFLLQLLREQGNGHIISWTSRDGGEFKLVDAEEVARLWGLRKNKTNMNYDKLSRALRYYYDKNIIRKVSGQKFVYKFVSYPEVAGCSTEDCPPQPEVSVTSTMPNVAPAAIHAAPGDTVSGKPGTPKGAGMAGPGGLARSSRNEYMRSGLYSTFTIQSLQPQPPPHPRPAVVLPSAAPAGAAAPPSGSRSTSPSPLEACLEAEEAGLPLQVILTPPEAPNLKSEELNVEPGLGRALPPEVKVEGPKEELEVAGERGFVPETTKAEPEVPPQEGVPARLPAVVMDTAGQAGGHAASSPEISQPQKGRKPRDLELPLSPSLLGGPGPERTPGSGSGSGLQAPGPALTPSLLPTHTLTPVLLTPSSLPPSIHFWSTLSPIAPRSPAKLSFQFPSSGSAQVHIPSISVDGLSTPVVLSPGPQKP
The method in brief:
as §1

A further assay deals with T3, GABPA (Homo sapiens, UniProt Q06546 1-454).
T3 sequence: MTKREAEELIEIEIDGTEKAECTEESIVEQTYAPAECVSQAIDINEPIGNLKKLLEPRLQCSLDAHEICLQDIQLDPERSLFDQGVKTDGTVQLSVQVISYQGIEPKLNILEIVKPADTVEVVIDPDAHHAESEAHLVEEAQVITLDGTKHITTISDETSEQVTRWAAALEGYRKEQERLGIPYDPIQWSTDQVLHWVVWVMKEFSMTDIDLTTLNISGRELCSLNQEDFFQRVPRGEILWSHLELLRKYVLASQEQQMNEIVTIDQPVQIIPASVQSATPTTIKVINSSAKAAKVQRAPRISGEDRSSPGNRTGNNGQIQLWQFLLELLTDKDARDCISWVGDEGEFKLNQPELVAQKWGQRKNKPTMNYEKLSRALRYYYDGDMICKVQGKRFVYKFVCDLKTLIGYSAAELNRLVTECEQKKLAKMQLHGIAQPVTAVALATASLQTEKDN
In short, it runs like this: as §1

A further assay concerns the target T4, ERG (Homo sapiens, UniProt P11308 1-479).
T4 sequence: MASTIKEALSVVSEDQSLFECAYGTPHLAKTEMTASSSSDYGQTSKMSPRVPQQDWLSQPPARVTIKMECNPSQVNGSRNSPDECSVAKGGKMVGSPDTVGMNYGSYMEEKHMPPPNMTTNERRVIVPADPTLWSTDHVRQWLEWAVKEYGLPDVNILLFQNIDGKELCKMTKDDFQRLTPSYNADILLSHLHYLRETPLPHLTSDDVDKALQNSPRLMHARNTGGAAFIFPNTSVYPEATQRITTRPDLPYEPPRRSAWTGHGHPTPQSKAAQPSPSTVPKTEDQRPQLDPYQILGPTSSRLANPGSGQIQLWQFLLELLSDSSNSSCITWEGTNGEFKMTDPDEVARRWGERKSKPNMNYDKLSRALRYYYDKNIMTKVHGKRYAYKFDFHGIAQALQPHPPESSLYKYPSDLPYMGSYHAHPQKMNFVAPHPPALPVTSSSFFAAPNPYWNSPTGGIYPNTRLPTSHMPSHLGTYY
The method in brief: as §1

The target of another assay is ELF1 (Homo sapiens, UniProt P32519 1-619). In short, it runs like this: as §1
ELF1, sequence (P32519 whole entry): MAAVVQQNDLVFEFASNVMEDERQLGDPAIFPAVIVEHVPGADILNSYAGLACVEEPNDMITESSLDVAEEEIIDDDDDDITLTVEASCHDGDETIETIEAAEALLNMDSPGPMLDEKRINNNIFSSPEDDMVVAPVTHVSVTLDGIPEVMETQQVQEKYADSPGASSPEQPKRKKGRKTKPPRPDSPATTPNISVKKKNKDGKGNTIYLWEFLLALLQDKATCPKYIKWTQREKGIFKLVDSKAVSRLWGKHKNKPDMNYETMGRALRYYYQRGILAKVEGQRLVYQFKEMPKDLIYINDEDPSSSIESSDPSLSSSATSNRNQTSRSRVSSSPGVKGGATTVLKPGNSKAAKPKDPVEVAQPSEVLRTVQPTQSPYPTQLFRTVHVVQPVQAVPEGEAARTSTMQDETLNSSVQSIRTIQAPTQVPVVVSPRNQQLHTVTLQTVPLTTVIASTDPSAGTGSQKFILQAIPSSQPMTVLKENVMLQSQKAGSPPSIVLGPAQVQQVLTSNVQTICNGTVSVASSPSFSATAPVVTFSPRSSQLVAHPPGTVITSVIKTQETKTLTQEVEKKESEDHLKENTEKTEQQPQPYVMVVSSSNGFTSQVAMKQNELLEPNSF
The next assay has as its target T5, EHF (Homo sapiens, UniProt Q9NZC4 1-300).
T5 sequence: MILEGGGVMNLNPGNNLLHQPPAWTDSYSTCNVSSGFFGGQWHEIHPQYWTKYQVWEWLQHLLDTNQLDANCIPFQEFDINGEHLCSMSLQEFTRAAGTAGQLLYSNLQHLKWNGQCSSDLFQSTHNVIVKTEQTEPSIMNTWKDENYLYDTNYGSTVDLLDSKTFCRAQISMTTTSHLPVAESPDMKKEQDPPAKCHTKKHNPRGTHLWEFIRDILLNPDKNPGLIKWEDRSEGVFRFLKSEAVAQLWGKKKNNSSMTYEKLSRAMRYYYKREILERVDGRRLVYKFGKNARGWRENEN
The method in brief:
as §1

For a further assay, the target named is SPI1 (Homo sapiens, UniProt P17947 1-270). The method in brief:
as §1

A further assay deals with SPIB (Homo sapiens, UniProt Q01892 1-262). In short, it runs like this:
as §1

For the next assay, the target named is T6, ELK3 (Homo sapiens, UniProt P41970 1-407).
T6 sequence: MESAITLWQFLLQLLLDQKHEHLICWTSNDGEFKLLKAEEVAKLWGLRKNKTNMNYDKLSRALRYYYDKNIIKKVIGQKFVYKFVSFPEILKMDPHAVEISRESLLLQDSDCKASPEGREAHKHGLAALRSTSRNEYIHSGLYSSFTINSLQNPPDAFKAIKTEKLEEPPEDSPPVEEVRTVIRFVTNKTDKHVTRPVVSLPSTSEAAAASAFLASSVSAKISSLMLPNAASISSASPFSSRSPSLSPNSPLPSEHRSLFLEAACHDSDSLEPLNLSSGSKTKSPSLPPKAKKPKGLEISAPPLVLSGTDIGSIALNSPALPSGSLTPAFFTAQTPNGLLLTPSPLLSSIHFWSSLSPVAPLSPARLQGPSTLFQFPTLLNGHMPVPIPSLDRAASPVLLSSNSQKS
In short, it runs like this:
as §1

SPIB, sequence (Q01892 whole entry): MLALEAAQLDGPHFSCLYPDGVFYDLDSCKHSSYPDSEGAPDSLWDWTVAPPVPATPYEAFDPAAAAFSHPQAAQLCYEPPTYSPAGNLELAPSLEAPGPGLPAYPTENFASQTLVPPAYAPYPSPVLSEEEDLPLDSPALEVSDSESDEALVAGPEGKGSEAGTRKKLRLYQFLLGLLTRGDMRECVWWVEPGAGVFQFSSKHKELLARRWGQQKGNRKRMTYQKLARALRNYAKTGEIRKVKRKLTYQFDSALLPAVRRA

On to TCCTCC, for which the binding signal was 1.47 fold enrichment (6-mer frequency, TF over GST control) with FLI1; 1.61 fold enrichment (6-mer frequency, TF over GST control) with ELK1; 1.49 fold enrichment (6-mer frequency, TF over GST control) with GABPA; 1.58 fold enrichment (6-mer frequency, TF over GST control) in the assay with ERG; 1.52 fold enrichment (6-mer frequency, TF over GST control) with ELF1; 1.61 fold enrichment (6-mer frequency, TF over GST control) with EHF. Also, the binding signal with SPI1 was 1.68 fold enrichment (6-mer frequency, TF over GST control); in the assay with SPIB, 1.6 fold enrichment (6-mer frequency, TF over GST control); with ELK3, 1.55 fold enrichment (6-mer frequency, TF over GST control).

Take CACTAA: the binding signal with FLI1 is 1.09 fold enrichment (6-mer frequency, TF over GST control); in the assay with ELK1, 1.21 fold enrichment (6-mer frequency, TF over GST control); with GABPA, 1.11 fold enrichment (6-mer frequency, TF over GST control); in the assay with ERG it was 1.1 fold enrichment (6-mer frequency, TF over GST control); with ELF1, 1.18 fold enrichment (6-mer frequency, TF over GST control); with EHF, 1.21 fold enrichment (6-mer frequency, TF over GST control). For the same sequence, the binding signal with SPI1 was 1.19 fold enrichment (6-mer frequency, TF over GST control); with SPIB, 1.18 fold enrichment (6-mer frequency, TF over GST control); with ELK3 it was 1.18 fold enrichment (6-mer frequency, TF over GST control).

As to TTTAGC, the binding signal with FLI1 is 1.04 fold enrichment (6-mer frequency, TF over GST control); with ELK1 it was 1.05 fold enrichment (6-mer frequency, TF over GST control); with GABPA it was 1.2 fold enrichment (6-mer frequency, TF over GST control); in the assay with ERG it was 1.16 fold enrichment (6-mer frequency, TF over GST control); in the assay with ELF1 it was 1.19 fold enrichment (6-mer frequency, TF over GST control); with EHF, 1.12 fold enrichment (6-mer frequency, TF over GST control). For the same sequence, the binding signal in the assay with SPI1 was 1.05 fold enrichment (6-mer frequency, TF over GST control); with SPIB, 1.14 fold enrichment (6-mer frequency, TF over GST control); with ELK3, 1.09 fold enrichment (6-mer frequency, TF over GST control).

Turning to TCTTCT, the binding signal in the assay with FLI1 was 1.3 fold enrichment (6-mer frequency, TF over GST control); in the assay with ELK1 it was 1.29 fold enrichment (6-mer frequency, TF over GST control); with GABPA, 1.21 fold enrichment (6-mer frequency, TF over GST control); with ERG, 1.23 fold enrichment (6-mer frequency, TF over GST control); in the assay with ELF1, 1.25 fold enrichment (6-mer frequency, TF over GST control); with EHF, 1.14 fold enrichment (6-mer frequency, TF over GST control). The binding signal with SPI1 is 1.22 fold enrichment (6-mer frequency, TF over GST control); with SPIB, 1.19 fold enrichment (6-mer frequency, TF over GST control); with ELK3 it was 1.25 fold enrichment (6-mer frequency, TF over GST control).

Take TTCTGG: the binding signal with FLI1 is 1.36 fold enrichment (6-mer frequency, TF over GST control); with ELK1, 1.16 fold enrichment (6-mer frequency, TF over GST control); in the assay with GABPA, 1.32 fold enrichment (6-mer frequency, TF over GST control); with ERG, 1.31 fold enrichment (6-mer frequency, TF over GST control); in the assay with ELF1, 1.14 fold enrichment (6-mer frequency, TF over GST control); in the assay with EHF, 1.2 fold enrichment (6-mer frequency, TF over GST control). In addition, the binding signal with SPI1 is 1.24 fold enrichment (6-mer frequency, TF over GST control); with SPIB it was 1.18 fold enrichment (6-mer frequency, TF over GST control); with ELK3, 1.48 fold enrichment (6-mer frequency, TF over GST control).

With GTTTCT, the binding signal with FLI1 was 1.36 fold enrichment (6-mer frequency, TF over GST control); in the assay with ELK1, 1.17 fold enrichment (6-mer frequency, TF over GST control); in the assay with GABPA it was 1.26 fold enrichment (6-mer frequency, TF over GST control); in the assay with ERG, 1.22 fold enrichment (6-mer frequency, TF over GST control); with ELF1, 1.29 fold enrichment (6-mer frequency, TF over GST control); in the assay with EHF it was 1.28 fold enrichment (6-mer frequency, TF over GST control). Further, the binding signal in the assay with SPI1 is 1.31 fold enrichment (6-mer frequency, TF over GST control); in the assay with SPIB, 1.25 fold enrichment (6-mer frequency, TF over GST control); with ELK3, 1.14 fold enrichment (6-mer frequency, TF over GST control).

CCTAAA: the binding signal with FLI1 is 1.35 fold enrichment (6-mer frequency, TF over GST control); with ELK1, 1.26 fold enrichment (6-mer frequency, TF over GST control); in the assay with GABPA, 1.25 fold enrichment (6-mer frequency, TF over GST control); with ERG it was 1.37 fold enrichment (6-mer frequency, TF over GST control); in the assay with ELF1, 1.34 fold enrichment (6-mer frequency, TF over GST control); in the assay with EHF, 1.28 fold enrichment (6-mer frequency, TF over GST control). The binding signal was 1.25 fold enrichment (6-mer frequency, TF over GST control) with SPI1; 1.26 fold enrichment (6-mer frequency, TF over GST control) in the assay with SPIB; 1.4 fold enrichment (6-mer frequency, TF over GST control) with ELK3.
